Measured values from PubChem BioAssay.
Where “and” joins values, the source holds several entries; their conditions need not be identical. Identical values can stand only once. Unmarked numbers belong to inactive results. The rule behind the calls is not given here.

system: Botulinum neurotoxin type F light chain protease (Clostridium botulinum); assay: Botulinum neurotoxin type F light chain protease inhibition, multiplex microsphere flow cytometry, validation set (AID 588459); settings: multiplex microsphere protease substrate cleavage assay, at 10 µM, stronger effect = higher value

Question: Which inhibition does the source give for `C[N+](C)(C)CCOP(=O)([O-])OC[C@H](O)CO` here?
Answer: 1.7%

Question: `COc1ccc2[nH]cc(C3N4CC5(C)CN3CC(C)(C4)C5=O)c2c1` (stereo not given) was tested. Which inhibition did it give?
Answer: 3%

Question: Which inhibition does the source give for `Cc1ccc2c(c1)C(O)(C1COC(C)(C)CC1=O)C(=O)N2C` (stereo not given) here?
Answer: -1.1%

Question: For `COc1ccc(CNCCC2(C(C)C)CCOC(C)(C)C2)cc1` (stereo not given), which inhibition is on record?
Answer: 1.9%

Question: `CC(=O)[C@H]1CC[C@H]2[C@@H]3CCC4=CC(=O)CC[C@]4(C)[C@H]3CC[C@]12C` was tested. Which inhibition did it give?
Answer: 2.7%

Question: With `COc1cccc(C2CCCN2Cc2nc(CCC(C)C)no2)c1` (stereo not given) as the compound, how does the inhibition read?
Answer: -2.5%

Question: For `CCC(C)NCCOCCOc1ccc(Cl)cc1Br` (stereo not given), which inhibition is on record?
Answer: 0.5%

Question: `O=C(CN1CCN(Cc2ccccc2)CC1)N1CCCc2c1c(=O)oc1ccc(O)cc21` was tested. Which inhibition did it give?
Answer: 2%

Question: Which inhibition does the source give for `CN(C)c1nc(N(C)C)nc(N(C)C)n1` here?
Answer: 6.4%

Question: How did the inhibition turn out when `O=C(c1cc2cc(Br)ccc2o1)N1CCCCC1` was run?
Answer: 5.3%

Question: Which inhibition does the source give for `Cc1nc2c(c3c1[nH]c1ccccc13)C(=O)CC(C)(C)C2` here?
Answer: 2.1%

Question: How did the inhibition turn out when `CN1C2CCC1CC(OC(c1ccccc1)c1ccccc1)C2` (stereo not given) was run?
Answer: 2.3%

Question: Which inhibition does the source give for `Cc1[nH]c2ccccc2c1/C=C/c1nc2ccccc2c(=O)n1CCO` here?
Answer: 0%

Question: For `CCn1c(O)c(/C=C2\C=Nc3ccccc32)sc1=O`, which inhibition is on record?
Answer: 2.3%

Question: How did the inhibition turn out when `CC(=O)CCc1c(C)c2cccc(C)c2[nH]c1=O` was run?
Answer: 4.3%

Question: How did the inhibition turn out when `Cn1cc(C2N3CC4(C)CN2CC(C)(C3)C4=O)c2ccccc21` (stereo not given) was run?
Answer: 1%

Question: With `Cc1ccc2c(c1)C1OCCC1C1N2C(=O)C2C(C(=O)O)C3C=CC21O3` (stereo not given) as the compound, how does the inhibition read?
Answer: -1.8%

Question: How did the inhibition turn out when `CC1=NS(=O)(=O)c2cc(Cl)ccc2N1` was run?
Answer: 1.4%

Question: `CCN(CC)c1ccc(C2=NNC(=O)CC2C)cc1[N+](=O)[O-]` (stereo not given) was tested. Which inhibition did it give?
Answer: -2.1%

Question: With `C[n+]1ccccc1/C=N/O` as the compound, how does the inhibition read?
Answer: 2.2% and 2.6%

Question: Which inhibition does the source give for `CN=C1c2cc3cc(OC)ccc3n2CCN1C` here?
Answer: -1.5%

Question: Which inhibition does the source give for `Cc1ccccc1C(=O)Oc1ccc(Sc2ccc(O)cc2)cc1` here?
Answer: -2%

Question: `CCN1C(=O)C(CC(=O)Nc2ccc(OC)cc2)N(CCc2ccc(F)cc2)C1=S` (stereo not given) was tested. Which inhibition did it give?
Answer: 0.2%

Question: Which inhibition does the source give for `O=C(OCCN1CCOCC1)c1cccs1` here?
Answer: -2.8%

Question: `COc1ccc(C(C)N2CC34C=CC(O3)C(C(=O)OCC(C)C)C4C2=O)cc1` (stereo not given) was tested. Which inhibition did it give?
Answer: -1.9%

Question: `O=C(Cc1cccc2ccccc12)N1CC[C@@]2(O)CCCC[C@H]2C1` was tested. Which inhibition did it give?
Answer: 2.2%

Question: How did the inhibition turn out when `O=C(O)c1ccc(C(=O)C(=O)c2ccccc2)cc1` was run?
Answer: 1.6%

Question: For `C/C(=N\N=C1\NC(=O)C(CC(=O)Nc2ccc(Cl)cc2)S1)c1ccco1` (stereo not given), which inhibition is on record?
Answer: -0.1%

Question: For `CC12CCC(C(=O)N3CCc4ccccc43)(CC1=O)C2(C)C` (stereo not given), which inhibition is on record?
Answer: 0.6%

Question: Which inhibition does the source give for `COc1ccc(C2C(C#N)=C(N)Oc3cc(C)[nH]c(=O)c32)c(OC)c1OC` (stereo not given) here?
Answer: 1.9%

Question: Which inhibition does the source give for `CC(=O)Nc1ccc(OS(=O)(=O)c2c(C)cc(C)cc2C)cc1` here?
Answer: -3.3%

Question: With `O=C(O)[C@@H](O)c1ccccc1` as the compound, how does the inhibition read?
Answer: -0.3%

Question: With `O=C(CCCN1CC=C(n2c(=O)[nH]c3ccccc32)CC1)c1ccc(F)cc1` as the compound, how does the inhibition read?
Answer: -1.3%

Question: `Cn1nc(-c2ccccn2)nc2c(=O)n(C)c(=O)nc1-2` was tested. Which inhibition did it give?
Answer: -0.9%

Question: For `CCOCCn1c(C(C)O)nc2ccccc21` (stereo not given), which inhibition is on record?
Answer: 4%

Question: With `CC1(C)CC(NC(=O)C23CCC(C)(C(=O)C2=O)C3(C)C)CC(C)(C)N1` (stereo not given) as the compound, how does the inhibition read?
Answer: 2.9%

Question: With `Cc1cc(C)cc(Nc2nc3c([nH]2)c(=O)n(C)c(=O)n3C)c1` as the compound, how does the inhibition read?
Answer: -0.8%

Question: Which inhibition does the source give for `CN(C)CCC(c1ccccc1)c1ccccn1` (stereo not given) here?
Answer: -2.8%

Question: How did the inhibition turn out when `Oc1ccccc1OCCOc1ccccc1OCCOc1ccccc1O` was run?
Answer: 6.5%

Question: `CC(C)OC(=O)CC12CN3CN(C1)CC(CC(=O)OC(C)C)(C3)C2=O` was tested. Which inhibition did it give?
Answer: 1.8%

target: Botulinum neurotoxin type A (Clostridium botulinum) (UniProt P0DPI0); assay: BoNT/A light chain protease inhibitors, biochemical, multiplex microsphere flow cytometry, validation set (AID 588460); settings: at 10 µM, stronger effect = higher value
Sequence (P0DPI0 whole entry, looked up): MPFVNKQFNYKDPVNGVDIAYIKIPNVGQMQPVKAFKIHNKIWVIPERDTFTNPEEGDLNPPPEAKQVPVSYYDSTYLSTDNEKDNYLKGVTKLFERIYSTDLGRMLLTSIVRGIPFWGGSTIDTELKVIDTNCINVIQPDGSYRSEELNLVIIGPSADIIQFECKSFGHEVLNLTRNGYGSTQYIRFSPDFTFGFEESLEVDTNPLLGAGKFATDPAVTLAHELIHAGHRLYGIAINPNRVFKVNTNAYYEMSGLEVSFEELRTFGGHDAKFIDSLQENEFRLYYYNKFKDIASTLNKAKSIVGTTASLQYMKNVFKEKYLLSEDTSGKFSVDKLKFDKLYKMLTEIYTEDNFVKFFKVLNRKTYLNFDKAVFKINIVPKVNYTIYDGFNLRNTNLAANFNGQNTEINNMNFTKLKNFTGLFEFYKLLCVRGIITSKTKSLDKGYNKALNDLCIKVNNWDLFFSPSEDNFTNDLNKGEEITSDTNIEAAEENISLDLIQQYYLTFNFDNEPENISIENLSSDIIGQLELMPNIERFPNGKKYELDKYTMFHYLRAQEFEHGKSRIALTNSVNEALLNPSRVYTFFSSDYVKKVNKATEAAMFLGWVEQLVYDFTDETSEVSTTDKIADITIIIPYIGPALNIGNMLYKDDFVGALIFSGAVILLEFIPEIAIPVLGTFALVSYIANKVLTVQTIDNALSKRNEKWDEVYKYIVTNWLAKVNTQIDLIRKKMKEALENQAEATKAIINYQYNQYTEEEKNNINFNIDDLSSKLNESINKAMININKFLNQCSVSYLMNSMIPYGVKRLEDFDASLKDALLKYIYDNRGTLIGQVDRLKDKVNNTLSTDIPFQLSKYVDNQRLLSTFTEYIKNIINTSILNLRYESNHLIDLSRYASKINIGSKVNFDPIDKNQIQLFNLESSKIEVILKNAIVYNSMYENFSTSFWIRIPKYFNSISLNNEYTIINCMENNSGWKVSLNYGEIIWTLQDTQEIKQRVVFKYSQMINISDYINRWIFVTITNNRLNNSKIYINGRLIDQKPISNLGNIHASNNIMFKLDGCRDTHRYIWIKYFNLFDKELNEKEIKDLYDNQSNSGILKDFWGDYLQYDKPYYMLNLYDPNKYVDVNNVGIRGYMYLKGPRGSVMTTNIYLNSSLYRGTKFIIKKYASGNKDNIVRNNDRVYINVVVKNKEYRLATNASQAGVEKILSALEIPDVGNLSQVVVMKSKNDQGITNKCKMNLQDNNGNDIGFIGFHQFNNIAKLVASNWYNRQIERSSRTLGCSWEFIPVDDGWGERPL

Question: How did the inhibition turn out when `C[N+](C)(C)CCOP(=O)([O-])OC[C@H](O)CO` was run?
Answer: -0.4%

Question: With `COc1ccc2[nH]cc(C3N4CC5(C)CN3CC(C)(C4)C5=O)c2c1` (stereo not given) as the compound, how does the inhibition read?
Answer: -0.2%

Question: How did the inhibition turn out when `Cc1ccc2c(c1)C(O)(C1COC(C)(C)CC1=O)C(=O)N2C` (stereo not given) was run?
Answer: 1.7%

Question: With `COc1ccc(CNCCC2(C(C)C)CCOC(C)(C)C2)cc1` (stereo not given) as the compound, how does the inhibition read?
Answer: 0.8%

Question: With `CC(=O)[C@H]1CC[C@H]2[C@@H]3CCC4=CC(=O)CC[C@]4(C)[C@H]3CC[C@]12C` as the compound, how does the inhibition read?
Answer: 1.5%

Question: For `COc1cccc(C2CCCN2Cc2nc(CCC(C)C)no2)c1` (stereo not given), which inhibition is on record?
Answer: -0.8%

Question: `CCC(C)NCCOCCOc1ccc(Cl)cc1Br` (stereo not given) was tested. Which inhibition did it give?
Answer: 0.2%

Question: `O=C(CN1CCN(Cc2ccccc2)CC1)N1CCCc2c1c(=O)oc1ccc(O)cc21` was tested. Which inhibition did it give?
Answer: -1.5%

Question: For `CN(C)c1nc(N(C)C)nc(N(C)C)n1`, which inhibition is on record?
Answer: 2.6%

Question: With `O=C(c1cc2cc(Br)ccc2o1)N1CCCCC1` as the compound, how does the inhibition read?
Answer: -0.6%

Question: For `Cc1nc2c(c3c1[nH]c1ccccc13)C(=O)CC(C)(C)C2`, which inhibition is on record?
Answer: 0.3%

Question: `CN1C2CCC1CC(OC(c1ccccc1)c1ccccc1)C2` (stereo not given) was tested. Which inhibition did it give?
Answer: 0.7%

Question: How did the inhibition turn out when `Cc1[nH]c2ccccc2c1/C=C/c1nc2ccccc2c(=O)n1CCO` was run?
Answer: -0.4%

Question: For `CCn1c(O)c(/C=C2\C=Nc3ccccc32)sc1=O`, which inhibition is on record?
Answer: 0.3%

Question: For `CC(=O)CCc1c(C)c2cccc(C)c2[nH]c1=O`, which inhibition is on record?
Answer: 0.8%

Question: Which inhibition does the source give for `Cn1cc(C2N3CC4(C)CN2CC(C)(C3)C4=O)c2ccccc21` (stereo not given) here?
Answer: 1.7%

Question: With `Cc1ccc2c(c1)C1OCCC1C1N2C(=O)C2C(C(=O)O)C3C=CC21O3` (stereo not given) as the compound, how does the inhibition read?
Answer: -0.8%

Question: Which inhibition does the source give for `CC1=NS(=O)(=O)c2cc(Cl)ccc2N1` here?
Answer: -0.3%

Question: `CCN(CC)c1ccc(C2=NNC(=O)CC2C)cc1[N+](=O)[O-]` (stereo not given) was tested. Which inhibition did it give?
Answer: -0.3%

Question: `C[n+]1ccccc1/C=N/O` was tested. Which inhibition did it give?
Answer: 0.3% and 1.2%

Question: How did the inhibition turn out when `CN=C1c2cc3cc(OC)ccc3n2CCN1C` was run?
Answer: -0.6%

Question: Which inhibition does the source give for `Cc1ccccc1C(=O)Oc1ccc(Sc2ccc(O)cc2)cc1` here?
Answer: -0.4%

Question: `CCN1C(=O)C(CC(=O)Nc2ccc(OC)cc2)N(CCc2ccc(F)cc2)C1=S` (stereo not given) was tested. Which inhibition did it give?
Answer: 1.4%

Question: Which inhibition does the source give for `O=C(OCCN1CCOCC1)c1cccs1` here?
Answer: -0.9%

Question: With `COc1ccc(C(C)N2CC34C=CC(O3)C(C(=O)OCC(C)C)C4C2=O)cc1` (stereo not given) as the compound, how does the inhibition read?
Answer: -1.2%

Question: Which inhibition does the source give for `O=C(Cc1cccc2ccccc12)N1CC[C@@]2(O)CCCC[C@H]2C1` here?
Answer: 0.2%

Question: Which inhibition does the source give for `O=C(O)c1ccc(C(=O)C(=O)c2ccccc2)cc1` here?
Answer: 1.8%

Question: `C/C(=N\N=C1\NC(=O)C(CC(=O)Nc2ccc(Cl)cc2)S1)c1ccco1` (stereo not given) was tested. Which inhibition did it give?
Answer: 0.1%

Question: Which inhibition does the source give for `CC12CCC(C(=O)N3CCc4ccccc43)(CC1=O)C2(C)C` (stereo not given) here?
Answer: -0.7%

Question: `COc1ccc(C2C(C#N)=C(N)Oc3cc(C)[nH]c(=O)c32)c(OC)c1OC` (stereo not given) was tested. Which inhibition did it give?
Answer: 0.1%

Question: For `CC(=O)Nc1ccc(OS(=O)(=O)c2c(C)cc(C)cc2C)cc1`, which inhibition is on record?
Answer: -1%

Question: For `O=C(O)[C@@H](O)c1ccccc1`, which inhibition is on record?
Answer: 0%

Question: With `O=C(CCCN1CC=C(n2c(=O)[nH]c3ccccc32)CC1)c1ccc(F)cc1` as the compound, how does the inhibition read?
Answer: -1%

Question: How did the inhibition turn out when `Cn1nc(-c2ccccn2)nc2c(=O)n(C)c(=O)nc1-2` was run?
Answer: 2.9%

Question: Which inhibition does the source give for `CCOCCn1c(C(C)O)nc2ccccc21` (stereo not given) here?
Answer: 0.3%

Question: With `CC1(C)CC(NC(=O)C23CCC(C)(C(=O)C2=O)C3(C)C)CC(C)(C)N1` (stereo not given) as the compound, how does the inhibition read?
Answer: -0.7%

Question: For `Cc1cc(C)cc(Nc2nc3c([nH]2)c(=O)n(C)c(=O)n3C)c1`, which inhibition is on record?
Answer: 0.5%

Question: Which inhibition does the source give for `CN(C)CCC(c1ccccc1)c1ccccn1` (stereo not given) here?
Answer: -0.2%

Question: For `Oc1ccccc1OCCOc1ccccc1OCCOc1ccccc1O`, which inhibition is on record?
Answer: 0.7%

Question: How did the inhibition turn out when `CC(C)OC(=O)CC12CN3CN(C1)CC(CC(=O)OC(C)C)(C3)C2=O` was run?
Answer: -0.4%
